# Experimental data reported in PubChem BioAssay.
# Activity calls are given as the source filed them.
# What was measured:
# [1] = small molecules captured by biotinylated probe aFSTL3 – biochemical, small-molecule microarray, fluorescence 635/667, stem cell growth factor project, primary screen (AID 1064); settings: higher = more signal;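 also: measures binding of the biotinylated anti-FSTL3 antibody to printed compounds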
# [2] = binders from COS7 lysate, DM2A8 probe, primary screen, torsin A project, cell lysate, small-molecule microarray, fluorescence 635/667 (AID 1065); settings: higher = more signal, COS7 lysate expressing mutant human TOR1A
# [3] = small molecules captured by biotinylated probe aFGF2 – biochemical, small-molecule microarray, fluorescence 635/667, stem cell growth factor project, primary screen (AID 1067); settings: higher = more signal;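 also: measures binding of biotinylated aFGF2 protein to printed compounds on slides; z-score merges feature fluorescence and signal-to-noise across triplicate slides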
# [4] = small molecules captured by biotinylated probe aFGF10 – biochemical, small-molecule microarray, fluorescence 635/667, stem cell growth factor project, primary screen (AID 1071); settings: higher = more signal;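 also: score merges 667 nm spot intensity and signal to noise from triplicate slides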
# [5] = target: Neurogenic locus notch homolog protein 2 (Homo sapiens) (UniProt Q04721); assay: small molecules binding Notch2 protein – biochemical, small-molecule microarray, 635 nm fluorescence, stem cell growth factors, primary screen (AID 1073); settings: higher = more signal
# [6] = target: Pro-neuregulin-1, membrane-bound isoform (Homo sapiens) (UniProt Q02297); assay: small molecules binding neuregulin-1 protein – biochemical, small-molecule microarray, fluorescence 635/667, psychiatric disease protein project, primary screen (AID 1075); settings: NRG1 binding, 635 nm fluorescence, higher = more signal;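 also: score combines 667 nm spot fluorescence with signal to noise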
# [7] = system: Neuregulin-1 EGF-like domain; assay: small molecules binding NRG1 EGF domain – biochemical, small-molecule microarray, 635 nm fluorescence, primary screen (AID 1081); settings: higher = more signal;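 also: binding of the protein to compounds printed on small-molecule microarray slides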
# [8] = FRG1 expression reporter modulators in myotubes – cell-based, C2C12 myotubes, firefly/Renilla luciferase, luminescence, FRG1 inhibition for FSHD, primary screen (AID 1084); settings: FRG1 promoter luciferase, higher = more signal, called active from +8 up or from −8 down
# [9] = small molecules captured by biotinylated probe aFST – biochemical, small-molecule microarray, fluorescence 635/667, stem cell growth factor project, primary screen (AID 1086); settings: higher = more signal;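 also: score merges 667 nm fluorescence with signal-to-noise of each printed compound spot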
# [10] = binders of probe aHhip on microarray, primary screen, stem cell growth factor project, biochemical, small-molecule microarray, fluorescence 635/667 (AID 1087); settings: higher = more signal;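 also: score merges spot fluorescence at 667nm with spot signal to noise ratio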
# [11] = system: PRMT1 (protein arginine N-methyltransferase 1); assay: small molecules binding arginine methyltransferase PRMT1 – biochemical, small-molecule microarray, 635 nm fluorescence, primary screen (AID 1088); settings: higher = more signal;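 also: binding of Prmt1 protein to compounds spotted on small-molecule microarray slides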
# [12] = growth effects on S. cerevisiae YJM789 – YJM789 clinical isolate, OD600, 24 h, basal, primary screen (AID 1089); settings: higher = more signal, called active from +8 up or from −8 down;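 also: growth of clinical yeast isolate S. cerevisiae YJM 789 seeded 1000 cells per well; test concentration not given here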
# [13] = S. pombe growth modifiers, basal conditions – strain 972, OD600, 24 h, no modulator, primary screen (AID 1090);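 also: basal condition with compound alone and no growth modifier present; test concentration not given here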; settings: S. pombe 972 growth, higher = more signal, called active from +8 up or from −8 down
# [14] = budding yeast growth modifiers under rapamycin – strain BY4716, OD600, 96 h, primary screen (AID 1091); also: test concentration not given here; settings: S. cerevisiae BY4716 + rapamycin, higher = more signal, called active from +8 up or from −8 down
# [15] = target: Torsin-1A-interacting protein 2 (Homo sapiens) (UniProt Q8NFQ8); assay: small molecules binding lysate-expressed LULL1 – cell lysate, human LULL1 lysate, 635/667 nm fluorescence, primary screen (AID 1092); settings: small-molecule microarray, hLULL1 lysate binding, 635 nm fluorescence; higher = more signal;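 also: probe is lysate of COS7 cells overexpressing human LULL1; score merges per-feature 667 nm fluorescence with signal-to-noise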
# [16] = optical density change of DRC41 E. coli – strain DRC41, OD650, 24 h, E. coli filamentation project, primary screen (AID 1093);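 also: MC1000 strain lacking acrAB efflux and sulA so SOS filamentation is blocked; test concentration not given here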; settings: E. coli DRC41 growth, higher = more signal, called active from +8 up or from −8 down
# [17] = probe aLefty2 binding to arrayed compounds – biochemical, biotinylated probe, 635/667 nm fluorescence, primary screen (AID 1094); settings: small-molecule microarray, higher = more signal;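 also: score merges spot fluorescence near 667 nm with spot signal-to-noise ratio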
# [18] = system: Noggin (protein binding on small-molecule microarray); assay: small molecules binding Noggin protein – biochemical, 635/667 nm fluorescence, primary screen (AID 1095); settings: 635 nm fluorescence, higher = more signal;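 also: score merges 667 nm feature fluorescence with signal to noise over triplicate slides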
# [19] = target: Neurogenic locus notch homolog protein 3 (Homo sapiens) (UniProt Q9UM47); assay: small molecules binding NOTCH3 protein – biochemical, 635/667 nm fluorescence, primary screen (AID 1096); settings: small-molecule microarray, 635 nm fluorescence, higher = more signal
# [20] = probe aEGFR binding to arrayed compounds – biochemical, biotinylated probe, 635/667 nm fluorescence, primary screen (AID 1097); settings: small-molecule microarray, higher = more signal;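 also: probe is a biotinylated anti-EGFR antibody binding compounds printed on slides; score combines fluorescence near 667 nm and signal to noise of each spot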
# Neurogenic locus notch homolog protein 2 (Homo sapiens), sequence (Q04721 whole entry, looked up, canonical isoform): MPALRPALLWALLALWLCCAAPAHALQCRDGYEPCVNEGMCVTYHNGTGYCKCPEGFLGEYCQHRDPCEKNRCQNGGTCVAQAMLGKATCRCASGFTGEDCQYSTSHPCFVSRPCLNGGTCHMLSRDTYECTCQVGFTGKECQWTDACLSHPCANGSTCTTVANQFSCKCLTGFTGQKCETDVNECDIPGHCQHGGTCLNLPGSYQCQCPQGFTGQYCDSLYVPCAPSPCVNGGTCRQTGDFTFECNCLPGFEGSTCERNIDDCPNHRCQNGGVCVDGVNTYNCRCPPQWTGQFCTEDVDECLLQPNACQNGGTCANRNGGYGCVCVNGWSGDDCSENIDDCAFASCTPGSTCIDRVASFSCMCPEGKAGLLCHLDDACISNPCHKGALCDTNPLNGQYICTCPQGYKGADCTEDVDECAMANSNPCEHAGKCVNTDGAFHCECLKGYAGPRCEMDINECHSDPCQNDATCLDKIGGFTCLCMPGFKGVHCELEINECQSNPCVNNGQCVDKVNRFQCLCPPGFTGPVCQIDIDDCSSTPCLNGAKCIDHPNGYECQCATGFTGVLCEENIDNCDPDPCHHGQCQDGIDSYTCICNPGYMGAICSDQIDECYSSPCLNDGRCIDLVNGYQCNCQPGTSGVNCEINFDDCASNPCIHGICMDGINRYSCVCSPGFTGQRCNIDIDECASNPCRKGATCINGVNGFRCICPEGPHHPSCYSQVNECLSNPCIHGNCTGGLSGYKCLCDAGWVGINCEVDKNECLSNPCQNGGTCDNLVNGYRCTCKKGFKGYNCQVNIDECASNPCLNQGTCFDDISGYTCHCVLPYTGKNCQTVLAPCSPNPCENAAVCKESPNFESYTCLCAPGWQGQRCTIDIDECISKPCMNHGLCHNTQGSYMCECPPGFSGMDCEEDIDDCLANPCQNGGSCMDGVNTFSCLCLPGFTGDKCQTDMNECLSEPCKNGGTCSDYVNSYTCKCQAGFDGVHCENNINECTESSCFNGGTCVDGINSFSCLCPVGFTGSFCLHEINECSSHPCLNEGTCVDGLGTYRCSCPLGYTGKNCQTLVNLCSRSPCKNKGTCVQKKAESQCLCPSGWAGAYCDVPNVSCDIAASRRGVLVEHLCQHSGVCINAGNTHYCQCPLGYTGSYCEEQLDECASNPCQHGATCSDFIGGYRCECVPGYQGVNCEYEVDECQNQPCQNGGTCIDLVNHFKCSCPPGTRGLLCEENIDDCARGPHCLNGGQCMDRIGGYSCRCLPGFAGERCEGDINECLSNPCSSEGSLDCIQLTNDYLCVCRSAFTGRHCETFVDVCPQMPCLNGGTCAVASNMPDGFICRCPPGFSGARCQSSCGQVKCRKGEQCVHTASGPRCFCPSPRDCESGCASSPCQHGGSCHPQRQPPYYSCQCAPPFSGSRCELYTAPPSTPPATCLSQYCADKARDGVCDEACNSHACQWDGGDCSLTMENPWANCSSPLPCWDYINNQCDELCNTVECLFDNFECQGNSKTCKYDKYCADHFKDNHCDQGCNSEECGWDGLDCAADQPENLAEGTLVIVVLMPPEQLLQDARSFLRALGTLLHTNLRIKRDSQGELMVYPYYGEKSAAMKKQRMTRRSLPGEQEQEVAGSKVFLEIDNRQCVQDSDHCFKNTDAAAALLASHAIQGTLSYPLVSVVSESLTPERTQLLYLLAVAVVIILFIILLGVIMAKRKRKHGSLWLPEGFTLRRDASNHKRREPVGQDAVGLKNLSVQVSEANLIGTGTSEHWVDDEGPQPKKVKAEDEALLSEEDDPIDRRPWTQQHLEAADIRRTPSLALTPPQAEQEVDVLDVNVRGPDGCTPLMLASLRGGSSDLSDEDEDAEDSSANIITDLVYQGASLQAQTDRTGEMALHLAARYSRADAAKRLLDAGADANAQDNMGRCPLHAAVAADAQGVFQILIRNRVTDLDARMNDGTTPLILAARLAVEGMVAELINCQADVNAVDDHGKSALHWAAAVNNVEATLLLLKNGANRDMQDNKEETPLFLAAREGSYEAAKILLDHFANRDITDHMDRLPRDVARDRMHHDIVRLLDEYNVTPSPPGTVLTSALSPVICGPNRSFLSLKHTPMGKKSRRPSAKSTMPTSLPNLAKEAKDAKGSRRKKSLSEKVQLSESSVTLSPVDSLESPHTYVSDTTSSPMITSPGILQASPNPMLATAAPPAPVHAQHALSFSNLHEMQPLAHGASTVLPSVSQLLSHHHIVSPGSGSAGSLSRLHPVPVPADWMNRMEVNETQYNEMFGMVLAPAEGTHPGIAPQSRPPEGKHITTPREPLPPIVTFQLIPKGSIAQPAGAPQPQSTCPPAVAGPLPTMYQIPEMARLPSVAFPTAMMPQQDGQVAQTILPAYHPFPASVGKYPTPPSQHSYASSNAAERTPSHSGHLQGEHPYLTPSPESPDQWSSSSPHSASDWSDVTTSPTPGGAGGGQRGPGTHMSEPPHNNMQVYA
# Pro-neuregulin-1, membrane-bound isoform (Homo sapiens), sequence (Q02297 whole entry, looked up, the tested form may be a part, canonical isoform): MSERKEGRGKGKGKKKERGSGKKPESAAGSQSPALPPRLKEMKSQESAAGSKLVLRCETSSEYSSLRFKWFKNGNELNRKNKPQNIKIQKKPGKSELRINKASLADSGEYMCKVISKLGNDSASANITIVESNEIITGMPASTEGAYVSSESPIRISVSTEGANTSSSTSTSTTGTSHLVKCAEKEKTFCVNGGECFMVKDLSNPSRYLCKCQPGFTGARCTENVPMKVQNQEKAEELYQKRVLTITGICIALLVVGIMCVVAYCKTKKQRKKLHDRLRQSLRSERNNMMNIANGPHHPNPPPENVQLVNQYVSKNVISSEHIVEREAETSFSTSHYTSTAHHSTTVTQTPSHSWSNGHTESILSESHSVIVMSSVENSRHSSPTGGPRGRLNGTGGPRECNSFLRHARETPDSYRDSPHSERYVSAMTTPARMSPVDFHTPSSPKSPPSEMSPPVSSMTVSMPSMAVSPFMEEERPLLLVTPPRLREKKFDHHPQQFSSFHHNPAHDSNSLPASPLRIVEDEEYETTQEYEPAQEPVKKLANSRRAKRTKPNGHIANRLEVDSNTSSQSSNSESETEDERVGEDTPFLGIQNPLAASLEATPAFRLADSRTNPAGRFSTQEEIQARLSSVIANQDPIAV
# Torsin-1A-interacting protein 2 (Homo sapiens), sequence (Q8NFQ8 whole entry, looked up): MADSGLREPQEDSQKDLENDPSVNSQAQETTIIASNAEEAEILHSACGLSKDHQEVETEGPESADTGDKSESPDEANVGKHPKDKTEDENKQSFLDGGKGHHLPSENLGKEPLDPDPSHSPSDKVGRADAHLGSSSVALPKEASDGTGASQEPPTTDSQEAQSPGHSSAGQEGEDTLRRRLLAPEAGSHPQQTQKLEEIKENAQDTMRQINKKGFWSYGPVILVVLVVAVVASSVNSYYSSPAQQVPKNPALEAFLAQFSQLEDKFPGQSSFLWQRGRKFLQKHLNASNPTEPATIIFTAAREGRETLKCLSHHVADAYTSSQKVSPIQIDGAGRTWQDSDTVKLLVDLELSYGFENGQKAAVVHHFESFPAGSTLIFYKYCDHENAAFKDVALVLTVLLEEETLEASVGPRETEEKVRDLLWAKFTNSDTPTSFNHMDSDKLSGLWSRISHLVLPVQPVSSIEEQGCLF
Structure (SMILES),composite z-score [1],composite z-score [2],composite z-score [3],composite z-score [4],composite z-score [5],composite z-score [6],composite z-score [7],z-score [8],composite z-score [9],composite z-score [10],composite z-score [11],z-score [12],z-score [13],z-score [14],composite z-score [15],z-score [16],composite z-score [17],composite z-score [18],composite z-score [19],composite z-score [20]
Cc1cc(C)c(C(O)C2C=CC3C(=O)N(c4ccccc4)C(=O)C3N2Nc2ccccc2)c(C)c1 (stereo not given),0.175,0.668,0.216,1.08,1.56,1.99,1.22,0.423 (inactive),1.25,-0.189,1.56,0.839 (inactive),0.483 (inactive),0.0441 (inactive),3.47,-1.02 (inactive),0.506,0.0982,1.05,0.178
[N-]=[N+]=NCc1ccccc1[C@H]1OC(c2ccc(OCCCO)cc2)=N[C@@]1(Cc1ccccc1)C(N)=O,0.712,0.163,0.0138,0.68,1.05,1.36,1.1,2.79 (inactive),1.24,0.0623,1.56,-0.116 (inactive),-1.07 (inactive),-0.443 (inactive),3.37,0.369 (inactive),0.408,0.429,1.13,0.29
CC(C)C(CO)N1C(=O)[C@@H]2[C@H]3C(=O)OCC=C[C@H]3OC23C=CCN(CCN2CCOCC2)C(=O)[C@@H]13 (stereo not given in full),-0.565,-1.13,-0.166,-0.351,-0.868,0.0853,-0.428,-0.0357 (inactive),-0.525,-0.538,0.598,1.21 (inactive),0.0729 (inactive),0.759 (inactive),1.13,-0.455 (inactive),-0.25,0.521,0.583,-0.244
CCCCC(=C=CC[C@H](O)c1cccc(OCCO)c1)C[C@H](O)COCc1ccccc1,-0.0829,0.284,-0.112,0.205,-0.431,-0.491,0.794,-0.664 (inactive),-0.11,-0.28,0.494,-0.646 (inactive),-0.586 (inactive),-1.15 (inactive),1.04,0.338 (inactive),-0.195,-0.0291,-0.323,-0.154
C[N+](C)(C)CCCCCCNC(=O)[C@H]1C[C@H]2C(=O)N3CCC[C@H]3C(=O)N2[C@H]1c1cccc(OCCO)c1,-0.238,2.05,0.0111,0.573,0.761,0.577,1.42,4.55 (inactive),0.301,0.154,1.3,-0.811 (inactive),-0.486 (inactive),0.0309 (inactive),3.24,-0.64 (inactive),0.05,0.666,1.08,0.153
